This excerpt belongs to a sample that is enriched for hits.
Tg IFNy HTS: T. gondii growth inhibition under IFN-gamma. AID 1259416. Toxoplasma gondii growth in IFN-gamma-treated host cells; active compounds read low. activity change, negative = inhibition, % (no concentration beside the values). 3.8% of 69,000 active; in the data active means activity change below about -70%, passing the limit was not always enough;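 further: host cells are HeLa cells infected with Toxoplasma gondii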
Numbers without * were called inactive; ! = a repeat was not active.

SMILES	Tg IFNy HTS
CC(C)N=C(N)/N=C(\N)Nc1ccc(Cl)cc1	12.2
CCN1CCC2(CN(CCOC)CC23CCN(CC2CC2)CC3)C1=O (centres undefined)	4.6
Cc1cc(SCC(=O)Nc2ccccc2)nc(SCc2ccc(Cl)cc2)n1	22.9
Cc1ccccc1C1(O)CCN(C(=O)CCc2nc3ccccc3[nH]2)C1 (centres undefined)	-26.4
COc1ccc(OC)c(C2CCN(Cc3nnc(-c4ccc(C)n4C)o3)C2)c1 (centres undefined)	-0.7
Cc1c(NCc2cccnc2)cccc1C(=O)N1C[C@@H](C)O[C@@H](C)C1	-83.2*
O=C(CCCN1CCN(c2ccccn2)CC1)c1ccc(F)cc1	8.6
CCc1cc2cc(C)c(C)cc2nc1SCC(=O)Nc1cc(OC)ccc1OC	-36.2
O=C(Oc1ccc(Cl)cc1)c1cscc1Sc1ccc(Cl)cc1	-101.4*
NNC(=S)Nc1cc(C(F)(F)F)ccc1Cl	27.8
CC(C)(C)C(=O)CN1CCC2(CC1)NC(=O)c1ccccc1N2	36.2
Cc1noc(-c2cc(=O)n(CC(=O)Nc3ccc(F)c(F)c3)c3ccccc23)n1	50.1
O=C(Nc1ccccc1Oc1ccc(F)cc1)c1ccc(Cn2cncn2)cc1	105.4
N#Cc1ccc(C(=O)N2CCn3cc(Cn4cccn4)nc3C2)cc1	0.1
COc1cccc(-n2cc(CN(C)C(=O)C3CC4(CCNCC4)CN3)cn2)c1 (centres undefined)	-52.1
O=C1C(Cl)=C(NCCN2CCOCC2)C(=O)c2ncccc21	-80.3*
O=C(NC1CCCC1)C(c1ccccc1F)N(C(=O)c1csnn1)C1CCCC1 (centres undefined)	8.5
COc1ccc(OC)c(CNC(=O)c2nc(Nc3ccc(C)cc3)c3ccccc3n2)c1	-41.2
COc1ccc(Cl)cc1C(=O)NCCc1ccc(C(=O)O)cc1	13.7
CC1CN(CCCn2c3ccccc3c3ccccc32)CC(C)N1 (centres undefined)	-4.0
O=C(c1cccs1)N1C[C@H]2CCC[C@]2(COCc2ccccn2)C1	-9.5
Cc1c(NC(=O)Cn2nc(C(F)(F)F)c3c2CCC3)c(=O)n(-c2ccccc2)n1C	-10.0
CC(=O)N1CCn2c(COCc3ccccn3)cnc2C1C (centres undefined)	0.3
CC(C)C(=O)Nc1ncnc2nc[nH]c12	-51.5
Cc1ccccc1C(NC(=O)c1cn[nH]n1)c1ccncc1 (centres undefined)	-1.6
SMILES	Tg IFNy HTS
CC(C)Cc1cc(C(=O)NCC2(O)CCNC2)on1 (centres undefined)	7.0
Cc1ccc(-c2nc3cnccn3c2NCCC(=O)NC2CCN(C)CC2)cc1	52.9
CCc1[nH]c2ccc(CNc3ncc(F)c(N4CCOCC4)n3)cc2c1C	-48.1
CCOC(=O)C1CN(C(=O)c2ccsc2)Cc2ncn(CC)c21 (centres undefined)	2.3
COc1ccc(CCC(=O)N2CCC3(CC2)Nc2cc(OC)ccc2-n2cccc23)cc1	-82.0*
Cc1cccc(CC(=O)NCCc2sc(-c3ccc(Cl)cc3)nc2C)c1	-27.3
Cc1oc(-c2ccccc2Cl)nc1Cn1c(=O)c2cccnc2n(-c2ccccc2)c1=O	3.2
COC(=O)C1=C(C)NC(C)=C(C(=O)OCC(C)C)C1c1ccccc1[N+](=O)[O-] (centres undefined)	17.3
CCN1C[C@@H](COC)[C@]2(CCN(C(=O)/C=C/c3cccs3)C2)C1	4.1
COc1ccc2c(c1)NC1(CCN(C(=O)c3c(F)cccc3F)CC1)c1cccn1-2	19.3
O=C(O)c1cccc(-c2ccc3c(c2)OCO3)c1	-74.6*
COc1ccc2c3c(n(C)c2c1)[C@@H](CO)N(C(=O)Nc1ccc(F)cc1)CC31CCN(Cc2ccccn2)CC1	-37.3
CCCNc1c(C(=O)OC)c(=O)[nH]c2c(Cl)cccc12	-13.3
COc1ccccc1OCC(=O)O	25.4
Cc1ccc(N2CCN(c3ccc(C)cc3)C2c2cccs2)cc1	37.6
Clc1cccc(-c2nnc(-c3nc(N4CCOCC4)c4ccccc4n3)o2)c1	11.3
Cc1oc(C2CCN(C(=O)c3ccc(C#N)cc3)CC2)nc1C(=O)N1CCCC1	-22.3
CN(C)c1ccc(Br)c(F)c1C#N	-32.8
COc1cccc(CNC(=O)Cn2ncc3c(N4CCC(C)CC4)ncnc32)c1	-99.9*
Cc1ccc(S(=O)(=O)NCc2nc(-c3ccccc3)oc2C)cc1C	-105.6*
CCOC(=O)c1nc(NCCc2ccc(C)cc2)c2ccccc2n1	-72.5*
CCc1cnc(C)nc1N1CCN(Cc2ccc3c(c2)OCO3)C(=O)C1	-85.2*
CN(Cc1cc(-c2ccncc2)no1)Cc1ccc(Cl)cc1F	-89.7*
O=C(c1cnn2ccccc12)N1CCC(n2cc(-c3ccccn3)nn2)CC1	-8.8
CCc1ccc(CNC(=O)c2nnn(Cc3nc(-c4cccc(C)c4)oc3C)c2C)cc1	-80.2*
SMILES	Tg IFNy HTS
CCCC#Cc1ccc2c(c1)O[C@@H](CN(C)Cc1ccccn1)[C@H](C)CN([C@@H](C)CO)S2(=O)=O	-28.8
COc1cc(CCC(=O)N2CCN(C)C(=O)C(Cc3ccccc3-c3ccccc3)C2)on1 (centres undefined)	1.4
COC(=O)C1=C(C)NC(C)=C(C(=O)OCCN2CCN(C(c3ccccc3)c3ccccc3)CC2)C1c1cccc([N+](=O)[O-])c1 (centres undefined)	-84.0*!
NC(=O)c1ccccc1O	11.1
COc1ccc(C(=O)N(c2ccc(F)cc2)C2(C(=O)NCc3ccccc3)CCN(C(C)=O)CC2)cc1	-4.5
C=CC(=O)Nc1ccc2ncnc(Nc3cccc(Br)c3)c2c1	-44.6
Cc1cccc(CNC2=NCCNC23CCN(S(=O)(=O)c2ccc4c(c2)CCCC4)CC3)c1	-64.1
CNS(=O)(=O)c1ccc(CN2CCN(Cc3cccc(F)c3)CC2)cc1	-3.1
Cc1ccc(S(=O)(=O)Nc2ccc3c(c2)C(=O)N([C@@H](C)CO)C[C@@H](C)[C@H](CN(C)S(=O)(=O)c2cccs2)OCCCC[C@H](C)O3)cc1	-58.6
O=C1CCc2cc(S(=O)(=O)Nc3ccc(Br)cc3)cc3c2N1CC3	242.9
Cc1cc2ncc(-c3ccccc3)nc2cc1C	400.9
C1=C/COCc2cc(ccc2OCCN2CCCC2)Nc2nccc(n2)-c2cccc(c2)COC/1	-85.3*
COc1ccc(S(=O)(=O)CCC(=O)Nc2c(C)ccc3nc(C)ccc23)cc1	-14.1
COc1ccc(Cl)cc1NC(=O)c1nc(Nc2ccccc2)c2ccccc2n1	83.7
CCN1CCCC1CNC(=O)c1ccc2c(c1)[nH]c(=O)n2Cc1ccc(OC)cc1 (centres undefined)	-30.4
CCC(=O)Nc1ccc(-c2ccc(OC)nc2)c(C)n1	85.5
CN1CC[C@H](OCc2ccncc2)[C@@H](Cc2ccccc2)C1	-7.1
c1csc(C(Cc2ccsc2)NCc2ccc(N3CCOCC3)cc2)n1 (centres undefined)	75.9
CN(C)CCNC(=O)c1cc(-c2cnc(-c3cccc(F)c3)nc2)cn1C	-95.1*
O=C(O)CCC(=O)N1CC2CC(C1)CN(C(=O)c1ccco1)C2	-5.9
Cc1cccc(-c2nc(C)c(CCNC(=O)C(=O)Nc3cccc(C)c3C)s2)c1	38.4
O=C(Nc1ccccc1)Nc1ccc(Cl)cc1SCc1ccccc1	-77.1*
Cc1nc(C)c(C(=O)N2CCC(C(=O)N3CCCCCC3)C2)o1 (centres undefined)	-11.0
C[C@H](Oc1cc(-c2cnn(C3CCNCC3)c2)cnc1N)c1c(Cl)ccc(F)c1Cl	2.7
